# Compound activity as filed in PubChem.
# Only some compounds are listed: those with a hit (about 1.1% of all), similar ones and a draw of the others.
# Menin-MLL FL inh = qHTS Assay for Inhibitors Targeting the Menin-MLL Interaction in MLL Related Leukemias: Competition With Fluorescein Labeled MLL-derived Peptide | 290,000 tested, under 10 active | FP activity change, % at 61.4 µM | Fluorescence polarization, fluorescein-MLL peptide displacement from menin; active means well fitted curve in the direction sought with a large enough effect in the polarisation, not every such curve was filed as active; inconclusive means small, poorly fitted or top-dose-only effect, or effect the other way, or a change in a side signal; inactive means no such curve, though single readings can be large or run the other way; the % refers to the polarisation; further: % of control where 0% means no effect
# KCNH2 3.1 block = qHTS for Inhibitors of KCHN2 3.1: Mutant qHTS. U2OS KCNH2 3.1, thallium flux FluxOr; hits give low values. hit rate 0.95% among 340,000. Potassium voltage-gated channel subfamily H member 2, brain isoform KCNH2 3.1 (human). activity change, % (tested at about 1.8 µM);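 active means maximum activity change below -70%; inconclusive means maximum activity change from -70% to -50%; inactive means maximum activity change above -50%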;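 further: thallium influx rate constant from kinetic fluorescence after stimulation buffer; on the % scale 0 is the no-effect control and ±100 the full control effect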
#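 Kinetic fluorescence (2 min after stimulation buffer) measures Tl+ influx through KCNH2 3.1 expressed by viral transduction in U2OS cells; the rate constant is normalized against DMSO controls serving as positive and negative references.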
# Menin-MLL TR inh = qHTS Assay for Inhibitors Targeting the Menin-MLL Interaction in MLL Related Leukemias: Competition With Texas Red Labeled MLL-derived Mutant Peptide. O00255. Menin + Texas Red MLL mutant peptide, fluorescence polarization. Potency, µM (highest dose often 61.6 µM), for inactives: at the highest dose FP activity change, negative = inhibition, usual class: inhibitors. hit rate 0.23% among 270,000; active means well fitted inhibition curve with a large enough effect in the polarisation, with a control signal flat, not every such curve was filed as active; inconclusive means small, poorly fitted or top-dose-only effect, or effect the other way, or a change in a side signal; inactive means no such curve, though single readings can be large or run the other way; the % refers to the polarisation; further: potency means the concentration at half of the fitted maximal effect; % of control where 0% means no effect
# Target sequence (O00255 whole entry, looked up): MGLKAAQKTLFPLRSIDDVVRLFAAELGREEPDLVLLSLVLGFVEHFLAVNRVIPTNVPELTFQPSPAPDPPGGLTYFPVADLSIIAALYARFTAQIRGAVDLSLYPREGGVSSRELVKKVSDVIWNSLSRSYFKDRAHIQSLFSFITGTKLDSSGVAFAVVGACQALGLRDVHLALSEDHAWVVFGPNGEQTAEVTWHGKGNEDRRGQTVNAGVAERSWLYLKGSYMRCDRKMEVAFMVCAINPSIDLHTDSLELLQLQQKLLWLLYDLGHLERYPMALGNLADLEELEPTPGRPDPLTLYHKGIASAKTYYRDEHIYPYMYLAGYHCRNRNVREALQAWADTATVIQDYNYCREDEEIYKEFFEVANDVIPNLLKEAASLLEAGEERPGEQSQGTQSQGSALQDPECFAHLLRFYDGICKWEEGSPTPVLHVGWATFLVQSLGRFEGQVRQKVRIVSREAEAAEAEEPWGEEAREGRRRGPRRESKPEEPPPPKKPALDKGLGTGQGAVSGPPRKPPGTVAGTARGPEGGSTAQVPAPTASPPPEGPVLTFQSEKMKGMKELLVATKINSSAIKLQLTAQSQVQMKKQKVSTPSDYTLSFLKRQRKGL
# hERG WT inh = qHTS for Inhibitors of KCHN2 3.1: Wildtype qHTS; hit rate 0.37% among 340,000; U2OS, BacMam KCNH2, thallium flux FluxOr; hits give low values; activity change, % at 1.84 µM;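 active means maximum activity change below -70%; inconclusive means maximum activity change between -70% and -50%; inactive means maximum activity change above -50%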; further: on the % scale 0 is the no-effect control and ±100 the full control effect
#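 U2OS cells transduced with wild-type KCNH2 virus are loaded with FluxOr dye for 45 min, and thallium flux is measured in kinetic reads before and after stimulation buffer. Rate constants are normalized to DMSO controls.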
# CXXC DNA block = qHTS Fluorescence Polarization Assay for Inhibitors of MLL CXXC domain - DNA interaction. AID 2662, 2010. Histone-lysine N-methyltransferase 2A (Homo sapiens), Q03164. MLL-CXXC / FITC-HOXA9 DNA fluorescence polarization. hit rate 0.037% among 290,000. Potency, µM (highest dose often 115 µM), for inactives: at the highest dose activity change, negative = inhibition, hits mostly inhibitors; active means well fitted inhibition curve with a large enough effect in the polarisation, with a control signal flat, not every such curve was filed as active; inconclusive means small, poorly fitted or top-dose-only effect, or effect the other way, or a change in a side signal; inactive means no such curve, though single readings can be large or run the other way; the % refers to the polarisation; further: potency means the concentration at half of the fitted maximal effect
#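 Fluorescence polarization: 7 uM MLL-CXXC (stock) preincubated 5 min with compounds, then 50 nM fluorescein-HOX-A9 DNA (stock) added; 30 min ambient. Buffer 50 mM Tris-HCl pH 7.5, 50 mM NaCl, 1 mM DTT, 0.05% BSA.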
# Starred values were filed as active, the others as inactive; u = inconclusive; x = no result given; [ ] = remark or other dose.
SMILES,Menin-MLL FL inh,KCNH2 3.1 block,Menin-MLL TR inh,hERG WT inh,CXXC DNA block
O=C(Nc1ccccc1N1CCN(C(=O)c2ccc(Cl)cc2)CC1)c1ccc2c(c1)OCO2,-1,-82*,0%,-48,15%
CCCCCn1c(=O)[nH]c2cc(C(=O)NCCCN(CC)CC)ccc2c1=O,-4,-84*,-27%,5,0%
COC1=CC(=Cc2c(N)n3nc(CC(=O)N4CCCCC4)sc3nc2=O)C=C(OC)C1=O,x,10,x,-70*,u
COc1ccc(CNC(=O)COC(=O)c2ccc(S(=O)(=O)NCc3ccco3)cc2)cc1,x,10,x,2,x
O=C(CC1C[C@H](C(=O)N2CCOCC2)[C@@]2(CCC3CCCC3)c3[nH]c4ccccc4c3CCN2C1=O)NCc1cccc(C(F)(F)F)c1 (stereo partly drawn),x,-18,x,4,x
COCCCN1CN(S(=O)(=O)c2ccc(C)cc2C)c2nc3ccccc3nc21,-1,-3,22%,2,-5%
CCn1ncc(CN2CCC(C(=O)Nc3cccc(-c4cccc(F)c4)c3)CC2)c1C,x,-97*,x,-117*,0%
O=C(O)COc1nn(Cc2ccccc2)c2ccccc12,1,x,3%,x,-1%
Nc1nc2ccccc2n1CCOc1ccc(Cl)cc1,-1,-84*,-4%,-18,11%
COc1cccc(-c2noc(C3CCCN(C(=O)CC(C)(C)C)C3)n2)c1 (stereo not drawn),-7,-22,-15%,-87*,4%
COC(=O)c1ccc(NC(=O)c2cc(-c3ccncc3)nc3ccccc23)cc1,x,12,x,-8,x
O=C(NCCC1=CCCCC1)C1CCN(S(=O)(=O)N2CCOCC2)CC1,1,-71*,-4%,8,-3%
O=C(COC(=O)c1ccccc1-n1cnnn1)c1ccc(Br)cc1,x,-1,x,5,x
Fc1ccc(Nc2c3c(nc4ccccc24)CCC3)cc1,-6,-91*,-24%,3,0%
COc1cccc2cc(C(=O)C3=C(O)C(=O)N(c4cc(C)on4)C3c3cccs3)oc12 (stereo not drawn),14,12,u,-2,u
CCCN1CCN(C(=O)c2ccc3[nH]c(C)c(C)c3c2)CC1,x,-8,x,-8,x
CC(C)Oc1ccc(NC(=O)Oc2ccccc2)cc1,4,-207*,u,3,7%
N/C(=N\N=C\c1ccc(Cl)cc1)N/N=C/c1ccc(Cl)cc1,-4,x,6%,x,-7%
Cc1ccc(NC(=O)CCN2CCN(C/C=C/c3ccccc3)CC2)cc1,3,-86*,-2%,-96*,-2%
Cc1ccc(NC(=O)C2CCCN(C(=O)c3ccc(Cl)cc3)C2)cc1 (stereo not drawn),6,-6,1%,-4,6%
Nc1ncc(CCN2CCOCC2)c(-c2ccc(F)cc2)n1,-5,-11,-3%,-121*,-17%
Cc1ccc(NC(=O)N2CCC(C(=O)c3ccc(F)cc3)CC2)cc1,-3,16,9%,1,5%
CCCC(=O)O[C@]1(C(=O)CCl)[C@H](C)C[C@@H]2[C@H]3CCC4=CC(=O)C=C[C@]4(C)[C@@]3(F)C(=O)C[C@@]21C,-2,x,2%,x,4%
CCCN1CCC(=O)N([C@H](COc2ccccc2)c2ccccc2)CC1,-1,-95*,-5%,20,7%
O=C(Nc1ccccc1-c1nc2ccccc2[nH]1)c1ccc(S(=O)(=O)N2CCCCC2)cc1,4,1,10µM*,-16,30%
SMILES,Menin-MLL FL inh,KCNH2 3.1 block,Menin-MLL TR inh,hERG WT inh,CXXC DNA block
C/C=C(/CC[C@@H](C)[C@H]1CCC2C3=CC[C@H]4[C@H](C)[C@@H](O)CC[C@]4(C)C3CC[C@@]21C)C(C)C (stereo partly drawn),-29,x,-12%,x,x
Oc1ccc(N2CCN(c3ccnc4cc(Cl)ccc34)CC2)cc1,1,-46,u,-2,5%
O=C(Nc1cccc(-c2cccc(F)c2)c1)C1CCN(Cc2ccc(CO)o2)CC1,0,-13,u,8,-14%
CCN(CC)CCCn1c2c(c(SCC(=O)Nc3ccc(OC(F)(F)F)cc3)nc1=O)CCC2,x,-30,x,23,x
O=C(CCC(=O)c1ccccc1)Nc1ccccc1,x,8,x,7,x
N#CCCn1c(=O)c(CCc2ccccc2)nc2cnc(N3CCOCC3)nc21,u,x,40µM*,x,x
Nc1c(-c2cccc(Cl)c2)cnn1-c1ccccc1,-4,-88*,9%,-6,2%
CCOC(=O)c1c(NC(=O)c2cc3n(n2)C(C(F)(F)F)CC(c2cccs2)N3)sc(C)c1C (stereo not drawn),3,-78*,4%,-4,4%
CCOc1ccccc1CN1CCC(CO)(CCOc2ccccc2)CC1,1,-50,-20%,41,-9%
CCN(CC)C(=O)C1=C(C)N(Cc2ccc(F)cc2)C(=O)C(CC(=O)NCC2CCCCC2)C1 (stereo not drawn),x,0,x,2,x
CC(C(=O)Nc1ccccc1-c1ccccc1)N1CCN(Cc2ccccc2)CC1 (stereo not drawn),0,-76*,u,-18,6%
O=C(NC[C@H](O)c1ccccc1)c1ccccc1,3,x,-4%,x,x
CC1(C)CC(=O)C2=C(C1)N(c1ccc(F)cc1)C(=O)C2(O)C(F)(F)F (stereo not drawn),4,-120*,u,7,17%
CN(CCOc1ccc(Cl)cc1)CC(=O)Nc1ccc(OC(F)F)cc1,11,-85*,33%,-8,7%
CCOc1ccc(Br)cc1S(=O)(=O)Nc1ccc(C(=O)OCC(=O)Nc2ccc(C#N)cc2)cc1,0,-93*,u,-41,-6%
OC1(c2ccc(Br)cc2)CCN(Cc2cccc(Br)c2)CC1,1,-76*,-3%,26,19%
CC1(C)CC(=O)C(C(C2=C(O)CC(C)(C)CC2=O)c2ccc([N+](=O)[O-])cc2)C(=O)C1 (stereo not drawn),1,12,13%,5,5%
COc1ccc(CN2CCC(C(=O)c3ccc(F)cc3)CC2)cc1,6,-73*,-9%,-7,-3%
CC(C)C(NC(=O)c1ccccc1)C(=O)N1CCN(C/C=C/c2ccccc2)CC1 (stereo not drawn),x,-8,x,6,x
